Experimental data as given in the supplement of paper PMC13392028.
In all, about 4,100 sequences were measured (“RBNS R-value (6-mer enrichment in protein-bound RNA vs input library)”: median about 0.99, highest 2% from about 1.4 on). Only a selection was taken, and the highest values are over-represented in it overall.

System: PfIESI-1 RRM domain (Plasmodium falciparum ortholog aa 875-1232, GST fusion)
Test: RBNS R-value (6-mer enrichment in protein-bound RNA vs input library) (ratio); higher = stronger binding preference; the methods of the paper give 50 / 100 / 500 nM protein instead
How it was run: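 Purified GST-tagged RNA-recognition-motif regions, from orthologues in three Plasmodium species expressed in E. coli, were bound at room temperature to a random 40-mer in vitro transcribed RNA library and captured on glutathione magnetic agarose beads. Bound RNA and input were reverse transcribed and MiSeq-sequenced, with 6-mers counted from one replicate. Enrichment in bound RNA over input is reported as the R-value, calculated with the Burge lab pipeline.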

| Sequence | RBNS R-value (protein concentration: 250 nM) | RBNS R-value (protein concentration: 500 nM) | RBNS R-value (protein concentration: 1000 nM) |
| --- | --- | --- | --- |
| AGGGAG | 1.09 | 1.11 | 1.06 |
| UCUGAU | 1.88 | 1.98 | 1.58 |
| AUUCGU | 0.903 | 0.913 | 0.916 |
| GUGAAG | 0.986 | 0.998 | 1.03 |
| GCCCGU | 1.17 | 1.07 | 1.13 |
| ACAUGA | 1.25 | 1.37 | 1.2 |
| CCCAGU | 1.09 | 1.03 | 1.06 |
| CACCCA | 1.42 | 1.26 | 1.31 |
| AAUCAA | 0.817 | 0.94 | 0.899 |
| CAGAGA | 1.28 | 1.31 | 1.3 |
| CGGGUC | 1.03 | 0.928 | 1.06 |
| GAUUUC | 1.71 | 1.74 | 1.52 |
| AAUGGG | 1.03 | 1.06 | 1.03 |
| CUCCAC | 1.02 | 0.964 | 0.993 |
| ACUGCC | 1 | 0.929 | 0.986 |
| CACCUA | 1.09 | 1.01 | 1.01 |
| AGAUUA | 0.942 | 1.04 | 0.964 |
| CAUGAA | 0.967 | 1.05 | 1.01 |
| CAUGGC | 1.03 | 0.999 | 1.03 |
